Consider 7 compounds from PubChem BioAssay (Tox21).

Test [1] is described as follows: qHTS assay to identify small molecule agonists of the sonic hedgehog signaling (Shh) pathway (AID 1259368; calls by dose curve; further: nearly all actives have a fitted effect of over 15% in size; further: potency means the concentration at half of the fitted maximal effect). The method in brief:
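A Gli1 transcriptional response element controlled firefly luciferase in 3T3Gli1-Luc cells. Compounds and a positive control were added 4 hr after plating, and cells were incubated a further 24 hr at 37 C before luminescence detection.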

Test [2] in a line: qHTS assay to identify small molecule antagonists of the sonic hedgehog signaling (Shh) pathway (AID 1259369; calls by dose curve; further: nearly all actives have a fitted effect of over 45% in size; further: potency means the concentration at half of the fitted maximal effect). The method in brief: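 For antagonist detection, the reporter line received test compounds together with conditioned medium, incubated 24hr at 37 C, 5% CO2, then luminescence was recorded following 30min room-temperature luciferase reagent incubation.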
Test [3] addresses Estrogen receptor beta (Homo sapiens) (UniProt Q92731). The test is described as follows: qHTS assay to identify small molecule agonists of the estrogen receptor beta (ER-beta) signaling pathway (AID 1259377; active means well fitted activation curve with a large enough effect in the signal ratio in the repeat runs, not every such curve was filed as active; the % refers to the signal ratio). The method in brief:
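ER-beta-UAS-bla HEK293T cells in medium with 2% charcoal-stripped FBS were exposed to compounds for 16 h at 37C. Beta-lactamase reporter activity was read as fluorescence after 2 h with LiveBLAzer B/G FRET substrate at room temperature.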

Test [4] in a line: qHTS assay to identify small molecule agonists of the androgen receptor (AR) signaling pathway in the presence of an antagonist - cell viability counter screen (AID 1259379).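 Further: MDA-kb2 human breast cancer cells carrying an MMTV luciferase reporter; series mostly up to about 92 µM; nearly all actives have a fitted effect of over 25% in size.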 The method in brief:
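Seed MDA-kb2 at 3,000 cells/well; incubate 5 hr, 37C, 0% CO2. Add nilutamide to 3.0uM final, then pin compounds at 15 concentrations. Incubate 16 hr. Add CellTiter-Fluor at 15 hr, read fluorescence after 1 hr.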

The nature of test [5]: qHTS assay to identify small molecule agonists of the estrogen receptor beta (ER-beta) signaling pathway - cell viability counter screen (AID 1259380). Further: nearly all actives have a fitted effect of over 30% in size. A digest of the protocol:
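CellTiter-Glo read, 30 min RT, same wells as bla assay; cells ER-beta-UAS-bla HEK293T; 16 hr compound, 37C; medium 2% charcoal-stripped FBS.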

A short description of test [6]: qHTS assay to identify small molecule antagonists of the estrogen receptor beta (ER-beta) signaling pathway - cell viability counter screen (AID 1259382). Further: series mostly up to about 92 µM; nearly all actives have a fitted effect of over 55% in size. The method in brief:
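In this multiplexed counter screen, cells were seeded at 2,000 per well in medium with 2% charcoal-stripped FBS and incubated 6 hr before compound and 1nM final E2 were added. Sixteen hours later, ATP-based luminescence reported viability.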

Test [7] in a line: qHTS assay to identify small molecule agonists or antagonists of the thyroid stimulating hormone receptor (TSHR) signaling pathway - wild type cell line counter screen (AID 1259384; calls by dose curve). A digest of the protocol:
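Wild-type HEK293 cells were plated 18 h at 37 C/5% CO2, pin-dosed with compound plus Ro20-1724 medium, held 30 min at room temperature, then given cAMP-d2 and anti-cAMP-cryptate; fluorescence was read after 1 h. Fifteen concentrations, triplicate.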

Test [8] deals with Thyrotropin receptor (Homo sapiens) (UniProt P16473). Put plainly: qHTS assay to identify small molecule antagonists of the thyroid stimulating hormone receptor (TSHR) signaling pathway (AID 1259385; calls by dose curve; further: nearly all actives have a fitted effect of over 20% in size). A digest of the protocol:
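TSHR-HEK293 cells were plated and held 18 h at 37C/5% CO2, then given compound plus Ro20-1724 and stimulated with TSH at 1.5 ng/mL final. After 30 min at room temperature, cAMP was detected with cAMP-d2/anti-cAMP-cryptate (1 h) by fluorescence.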

The nature of test [9]: qHTS assay to identify small molecule agonists of the estrogen receptor alpha (ER-alpha) signaling pathway in the presence of an antagonist - cell viability counter screen (AID 1259386).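 Further: series mostly up to about 92 µM; cells exposed to compounds for 22 h at 37 °C before the viability read; nearly all actives have a fitted effect of over 30% in size.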 The method in brief:
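Viability counter screen using VM7Luc4E2 (full-length ER-alpha, four ERE-luciferase). The cells were treated with compounds alongside ICI-182,780 10.0nM for 22hr, and live-cell protease fluorescence was quantified with CellTiter-Fluor.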

The target in test [10] is Progesterone receptor (Homo sapiens) (UniProt P06401). The test is described as follows: qHTS assay to identify small molecule agonists of the progesterone receptor (PR) signaling pathway (AID 1346784; calls by dose curve; further: nearly all actives have a fitted effect of over 30% in size). A digest of the protocol: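 PR-UAS-bla HEK 293T cells (beta-lactamase reporter under UAS) in 2% charcoal-stripped FBS, dosed with 23 nL compound after 6 hr, incubated 16hr at 37C. LiveBLAzer B/G FRET substrate added, fluorescence read after 2 hours.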
Chain of Progesterone receptor (Homo sapiens) (P06401 whole entry, looked up): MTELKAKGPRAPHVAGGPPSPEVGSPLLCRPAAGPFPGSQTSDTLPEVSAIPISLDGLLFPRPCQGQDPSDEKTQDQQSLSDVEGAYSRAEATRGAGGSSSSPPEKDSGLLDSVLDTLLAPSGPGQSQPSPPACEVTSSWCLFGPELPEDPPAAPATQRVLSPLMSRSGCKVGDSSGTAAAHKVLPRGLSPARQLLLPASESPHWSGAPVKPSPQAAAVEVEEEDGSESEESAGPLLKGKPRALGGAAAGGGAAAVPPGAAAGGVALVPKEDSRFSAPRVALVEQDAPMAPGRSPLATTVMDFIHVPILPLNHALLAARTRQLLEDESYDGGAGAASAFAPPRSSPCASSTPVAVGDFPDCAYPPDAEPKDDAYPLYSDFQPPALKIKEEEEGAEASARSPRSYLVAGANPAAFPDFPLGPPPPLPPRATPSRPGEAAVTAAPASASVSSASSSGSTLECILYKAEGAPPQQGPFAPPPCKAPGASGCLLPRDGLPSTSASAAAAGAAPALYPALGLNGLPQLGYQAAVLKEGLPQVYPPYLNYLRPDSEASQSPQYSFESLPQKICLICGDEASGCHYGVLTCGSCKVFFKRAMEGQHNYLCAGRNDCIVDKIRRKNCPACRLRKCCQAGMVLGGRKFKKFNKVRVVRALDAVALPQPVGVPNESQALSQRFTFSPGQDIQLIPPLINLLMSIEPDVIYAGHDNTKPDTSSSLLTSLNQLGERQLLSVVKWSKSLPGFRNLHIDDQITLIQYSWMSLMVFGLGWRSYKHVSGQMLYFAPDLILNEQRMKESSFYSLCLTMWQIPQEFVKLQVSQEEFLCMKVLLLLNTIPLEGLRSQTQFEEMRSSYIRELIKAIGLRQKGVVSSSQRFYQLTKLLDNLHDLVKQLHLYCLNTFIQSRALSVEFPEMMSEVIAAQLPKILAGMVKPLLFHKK

Test [11] is described as follows: qHTS assay to identify small molecule antagonists of the TGF-beta/Smad signaling pathway - cell viability counter screen (AID 1346824). Further: nearly all actives have a fitted effect of over 50% in size. The method in brief: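 SBE-bla HEK 293T cells were plated overnight at 37 C, then given compounds in DMSO plus TGF-beta1 (added as 0.25 ng/mL solution) for 5 hr. After the bla read, CellTiter-Glo was added to the same wells and luminescence read after 30 min at room temperature.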

Test [12] is described as follows: qHTS assay to identify small molecule agonists of the TGF-beta/Smad signaling pathway - cell viability counter screen (AID 1346829). Further: top concentration of the series differs between compounds; nearly all actives have a fitted effect of over 45% in size. The method in brief: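 In parallel with the Smad reporter read, viability of HEK 293T cells stably carrying SBE-bla is quantified by ATP luminescence following 5 hr compound treatment.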
Test [13] can be described thus: qHTS assay to identify small molecule agonists of the TGF-beta/Smad signaling pathway (AID 1346859; active means well fitted activation curve with a large enough effect in the signal ratio in the repeat runs, not every such curve was filed as active; the % refers to the signal ratio; further: series mostly up to about 77 µM). The method in brief: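 SBE-bla HEK293T cells plated overnight, then compound exposure for 5 h at 37 C. Beta-lactamase reporter read with LiveBLAzer B/G FRET substrate after 2 h at room temperature, fluorescence at 405 nm excitation, 460/530 nm emission.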
The target of test [14] is Thyrotropin-releasing hormone receptor (Homo sapiens) (UniProt P34981). The test is described as follows: qHTS assay to identify small molecule antagonists of the thyrotropin-releasing hormone receptor (TRHR) signaling pathway (AID 1346877; active means well fitted inhibition curve with a large enough effect in the repeat runs, not every such curve was filed as active; further: series mostly up to about 51 µM). A digest of the protocol: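 Following an 18 h incubation at 37 °C and a 2 h calcium dye load, TRHR-HEK293 cells were exposed to compound (5 min, room temperature) and challenged with TRH, 1 nM final.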
Chain of Thyrotropin-releasing hormone receptor (Homo sapiens) (P34981 whole entry, looked up): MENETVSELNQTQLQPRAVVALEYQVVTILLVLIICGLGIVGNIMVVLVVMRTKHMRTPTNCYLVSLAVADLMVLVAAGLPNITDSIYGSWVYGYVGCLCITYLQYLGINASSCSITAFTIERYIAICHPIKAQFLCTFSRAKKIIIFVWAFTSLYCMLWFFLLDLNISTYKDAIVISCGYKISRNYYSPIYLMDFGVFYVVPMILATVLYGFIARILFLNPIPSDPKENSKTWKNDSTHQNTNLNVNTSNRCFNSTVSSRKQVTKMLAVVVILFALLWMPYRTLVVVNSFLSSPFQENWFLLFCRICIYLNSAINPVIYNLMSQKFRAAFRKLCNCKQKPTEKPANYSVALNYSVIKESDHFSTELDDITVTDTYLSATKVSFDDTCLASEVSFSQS

Test [15] concerns the target Estrogen receptor beta (Homo sapiens) (UniProt Q92731). The test is described as follows: qHTS assay to identify small molecule antagonists of the estrogen receptor beta (ER-beta) signaling pathway (AID 1259378; active means well fitted inhibition curve with a large enough effect in the signal ratio in the repeat runs, not every such curve was filed as active; the % refers to the signal ratio). A digest of the protocol:
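ER-beta-UAS-bla HEK293T (GripTite) cells in 2% charcoal-stripped FBS medium were preincubated 6 hr at 37C, dosed with compound, then stimulated with 1 nM E2 (final) for 16 hr; beta-lactamase reporter read by B/G FRET fluorescence after 2 hr substrate loading.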

In test [16] the target is Estrogen receptor (Homo sapiens) (UniProt P03372). Put plainly: qHTS assay to identify small molecule agonists of the estrogen receptor alpha (ER-alpha) signaling pathway in the presence of an antagonist (AID 1259383; calls by dose curve; further: top concentration of the series differs between compounds; nearly all actives have a fitted effect of over 15% in size). The method in brief: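 Stably transfected VM7Luc4E2 reporter cells, kept 5 days in charcoal-stripped serum, received ICI-182,780 at 10.0nM final before compound addition. Following 22hr incubation at 37C and 5% CO2, luciferase signal was read by luminescence.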
Chain of Estrogen receptor (Homo sapiens) (P03372 whole entry, looked up): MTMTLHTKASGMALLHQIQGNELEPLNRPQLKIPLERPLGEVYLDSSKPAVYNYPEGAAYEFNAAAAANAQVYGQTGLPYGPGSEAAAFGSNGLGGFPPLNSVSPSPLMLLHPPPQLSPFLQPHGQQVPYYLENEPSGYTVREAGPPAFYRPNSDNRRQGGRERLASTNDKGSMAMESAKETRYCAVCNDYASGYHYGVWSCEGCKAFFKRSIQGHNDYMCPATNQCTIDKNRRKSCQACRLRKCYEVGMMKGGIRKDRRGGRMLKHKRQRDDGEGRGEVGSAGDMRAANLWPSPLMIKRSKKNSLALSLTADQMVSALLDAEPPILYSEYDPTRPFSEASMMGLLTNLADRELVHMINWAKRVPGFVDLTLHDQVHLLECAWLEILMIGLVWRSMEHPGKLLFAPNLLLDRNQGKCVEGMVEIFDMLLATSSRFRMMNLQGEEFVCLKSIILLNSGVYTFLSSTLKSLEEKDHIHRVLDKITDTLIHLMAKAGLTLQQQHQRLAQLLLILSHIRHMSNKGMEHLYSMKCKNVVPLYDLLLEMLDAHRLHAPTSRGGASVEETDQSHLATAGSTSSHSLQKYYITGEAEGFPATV

In test [17] the target is Progesterone receptor (Homo sapiens) (UniProt P06401). The test is described as follows: qHTS assay to identify small molecule antagonists of the progesterone receptor (PR) signaling pathway (AID 1346795; active means well fitted inhibition curve with a large enough effect in the signal ratio in the repeat runs, not every such curve was filed as active; the % refers to the signal ratio). A digest of the protocol: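 PR-UAS-bla HEK293T cells with beta-lactamase reporter under UAS control, in 2% charcoal-stripped FBS, treated with compounds plus 1 nM promegestone (R5020, final) for 16 hr at 37C. Read-out: FRET beta-lactamase substrate fluorescence after 2 hr at room temperature.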

Test [18] in a line: qHTS assay to identify small molecule antagonists of the progesterone receptor (PR) signaling pathway - cell viability counter screen (AID 1346798). Further: series mostly up to about 92 µM; nearly all actives have a fitted effect of over 50% in size. The method in brief: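 PR-UAS-bla HEK293T cells, 3,000/well in 2% charcoal-stripped FBS medium, dosed with compounds plus R5020 agonist and incubated 16 h at 37C. Viability then measured in the same wells by CellTiter-Glo luminescence after 30 min at RT.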

A short description of test [19]: qHTS assay to identify small molecule agonists of the progesterone receptor (PR) signaling pathway - cell viability counter screen (AID 1346799; calls by dose curve; further: nearly all actives have a fitted effect of over 45% in size). The method in brief: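 Counter screen in the PR-UAS-bla HEK293T wells (2% charcoal-stripped FBS, 16 h compound exposure at 37 C) after the bla read. CellTiter-Glo added, 30 min at room temperature, luminescence read as cell viability.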

The target in test [20] is Androgen receptor (Homo sapiens) (UniProt P10275). Put plainly: qHTS assay to identify small molecule agonists of the androgen receptor (AR) signaling pathway in the presence of an antagonist (AID 1259381; calls by dose curve; further: nearly all actives have a fitted effect of over 15% in size). A digest of the protocol:
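Test compounds at 15 concentrations were incubated for 16hr with MDA-kb2 reporter cells in presence of 3.0uM nilutamide (final). Signal: ONE-Glo luciferase luminescence.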

A number with no mark means an inactive call. Results filed as inconclusive are left out. Activity calls are given as the source filed them. Unless noted, the call rests on the fitted dose curve; in most records, active means well fitted curve in the direction sought with a large enough effect in the repeat runs; inconclusive means weak or mixed curves; inactive means no such curve, though single readings can be large; an effect the other way counts as inactive or inconclusive.

Chain of Estrogen receptor beta (Homo sapiens) (Q92731 whole entry, looked up): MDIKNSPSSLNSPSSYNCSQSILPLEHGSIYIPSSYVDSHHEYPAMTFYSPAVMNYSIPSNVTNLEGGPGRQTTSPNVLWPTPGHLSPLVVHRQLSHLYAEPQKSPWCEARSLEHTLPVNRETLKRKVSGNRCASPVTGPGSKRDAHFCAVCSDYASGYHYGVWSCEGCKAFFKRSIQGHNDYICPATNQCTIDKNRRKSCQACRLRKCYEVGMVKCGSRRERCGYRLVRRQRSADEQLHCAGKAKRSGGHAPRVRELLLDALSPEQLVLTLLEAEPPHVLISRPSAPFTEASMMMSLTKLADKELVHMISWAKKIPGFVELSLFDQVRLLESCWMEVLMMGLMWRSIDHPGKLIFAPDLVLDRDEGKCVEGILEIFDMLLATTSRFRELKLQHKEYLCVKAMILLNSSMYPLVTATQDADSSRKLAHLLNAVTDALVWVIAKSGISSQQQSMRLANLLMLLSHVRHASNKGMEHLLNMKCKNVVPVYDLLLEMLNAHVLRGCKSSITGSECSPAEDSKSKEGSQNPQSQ
Chain of Thyrotropin receptor (Homo sapiens) (P16473 whole entry, looked up): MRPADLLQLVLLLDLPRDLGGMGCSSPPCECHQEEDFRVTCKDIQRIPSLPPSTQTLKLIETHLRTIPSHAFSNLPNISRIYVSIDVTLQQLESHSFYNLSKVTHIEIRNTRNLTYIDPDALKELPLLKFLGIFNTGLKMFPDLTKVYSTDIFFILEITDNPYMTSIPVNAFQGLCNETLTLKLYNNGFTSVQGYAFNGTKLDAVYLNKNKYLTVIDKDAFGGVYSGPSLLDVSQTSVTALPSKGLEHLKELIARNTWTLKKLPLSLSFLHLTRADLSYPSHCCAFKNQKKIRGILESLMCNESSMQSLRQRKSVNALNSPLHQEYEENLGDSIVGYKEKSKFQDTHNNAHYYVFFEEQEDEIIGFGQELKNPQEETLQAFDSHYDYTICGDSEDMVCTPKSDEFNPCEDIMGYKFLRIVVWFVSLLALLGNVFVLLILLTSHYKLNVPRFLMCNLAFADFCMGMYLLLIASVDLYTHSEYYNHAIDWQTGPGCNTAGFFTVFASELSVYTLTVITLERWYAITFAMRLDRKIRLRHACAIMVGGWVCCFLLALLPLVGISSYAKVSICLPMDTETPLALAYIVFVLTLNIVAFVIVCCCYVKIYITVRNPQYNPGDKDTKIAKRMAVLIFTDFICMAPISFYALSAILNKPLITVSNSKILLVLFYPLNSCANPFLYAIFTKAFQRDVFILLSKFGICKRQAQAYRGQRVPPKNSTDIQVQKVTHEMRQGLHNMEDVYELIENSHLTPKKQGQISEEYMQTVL
Chain of Androgen receptor (Homo sapiens) (P10275 whole entry, looked up): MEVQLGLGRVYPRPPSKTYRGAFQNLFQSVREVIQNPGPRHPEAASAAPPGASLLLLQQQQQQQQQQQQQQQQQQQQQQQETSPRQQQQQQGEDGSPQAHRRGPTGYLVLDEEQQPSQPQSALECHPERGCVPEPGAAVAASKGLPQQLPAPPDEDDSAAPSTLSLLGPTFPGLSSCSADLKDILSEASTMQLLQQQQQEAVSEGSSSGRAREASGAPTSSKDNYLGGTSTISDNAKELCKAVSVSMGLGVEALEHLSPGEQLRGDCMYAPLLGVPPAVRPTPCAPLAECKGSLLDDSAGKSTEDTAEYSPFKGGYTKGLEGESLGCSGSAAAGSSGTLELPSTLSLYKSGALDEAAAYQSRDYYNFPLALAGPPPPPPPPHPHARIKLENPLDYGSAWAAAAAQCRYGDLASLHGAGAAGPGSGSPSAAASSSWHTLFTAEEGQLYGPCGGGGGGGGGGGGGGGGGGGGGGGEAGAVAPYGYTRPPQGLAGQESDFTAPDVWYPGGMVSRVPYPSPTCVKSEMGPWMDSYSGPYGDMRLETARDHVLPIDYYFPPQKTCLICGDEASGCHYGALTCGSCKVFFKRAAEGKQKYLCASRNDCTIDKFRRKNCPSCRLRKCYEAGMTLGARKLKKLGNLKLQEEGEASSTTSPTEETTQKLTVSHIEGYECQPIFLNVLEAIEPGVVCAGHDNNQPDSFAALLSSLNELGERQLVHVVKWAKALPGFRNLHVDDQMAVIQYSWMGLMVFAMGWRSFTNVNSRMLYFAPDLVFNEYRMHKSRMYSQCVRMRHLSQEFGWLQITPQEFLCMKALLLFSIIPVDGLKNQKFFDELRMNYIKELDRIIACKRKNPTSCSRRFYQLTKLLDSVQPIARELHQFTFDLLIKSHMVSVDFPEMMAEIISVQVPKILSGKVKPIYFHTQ

As for `Cc1onc(-c2ccccc2)c1-c1ccc(S(N)(=O)=O)cc1`, the Potency result in test [1], in test [4], in test [5], in test [6], in test [8] and in [10] was “inactive” throughout. Besides, the Potency in test [2] is 18.8 µM (active). For the same compound, the result in [3], in test [7], in [9], in test [11], in [12] and in [13] was inactive. Moreover, the outcome in test [14] was inactive.
For the compound `CC12CCC(CC1=O)C2(C)C` (stereo unspecified), the Potency entry in test [1], in [2], in test [15], in test [4], in [5] and in [6] was “inactive” in each case. Besides, the Potency result in test [16], in test [8], in test [10], in test [17], in test [18] and in [19] was “inactive” throughout. The compound was called inactive in test [7], in test [11], in test [12], in [13] and in test [14].
As to `COc1ccc(NC(C)=O)cc1`, the Potency entry in test [1], in test [2], in test [15], in test [4], in test [5] and in test [20] was “inactive” throughout. Further, the Potency result in [6], in test [8], in [10], in test [17], in test [18] and in test [19] was “inactive” in each case. In addition, the outcome in [7], in test [9], in [11] and in [13] was inactive.
With `N#CCN(CC#N)CCN(CC#N)CC#N`, the Potency entry in test [1], in [2], in [15], in test [4], in test [5] and in test [6] was “inactive” each time. Also, the Potency entry in test [8], in test [10], in test [17], in [18] and in test [19] was “inactive” throughout. For the same compound, the result in [9], in [11], in test [12], in [13] and in [14] was inactive.
Consider `CCN1CCN(c2cc3c(cc2F)c(=O)c(C(=O)O)cn3C2CC2)CC1`, for which the Potency result in [1], in test [2], in [15], in test [4], in test [5] and in test [20] was “inactive” each time. In addition, the Potency result in [6], in test [8], in test [10], in test [17], in [18] and in test [19] was “inactive” in each case. The result in [7], in test [9], in [11], in test [12] and in test [14] was inactive.
`COc1ccc(N=[N+]([O-])c2ccc(OC)cc2)cc1`: the Potency in test [1] is 0.121 µM (active). Further, the Potency result in test [2], in test [4], in test [6], in test [16], in [8] and in test [17] was “inactive” in each case. The result in test [3], in [7], in test [9], in [11], in [12] and in test [13] was inactive. Besides, the outcome in test [14] was inactive.
Turning to `C=CCOCC(O)CS(=O)(=O)O` (stereo unspecified), the Potency entry in test [1], in test [2], in test [15], in [4], in test [5] and in [6] was “inactive” each time. Further, the Potency entry in [16], in test [8], in test [17], in test [18] and in test [19] was “inactive” throughout. Also, the compound was called inactive in [7], in [9], in [11], in test [12], in test [13] and in [14].
